{"source": "PubChem BioAssay (EPA / NIEHS)", "key": {"[1]": {"assay": "ATG_TAL_CIS: Attagene CIS-FACTORIAL HepG2 Assay for human TAL Basal Promoter (AID 2282966)", "conditions": "HepG2 Attagene cis-factorial TAL promoter reporter; actives raise or lower the signal", "how_it_was_run": "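After 24 hours of chemical exposure, transfected HepG2 cells yielded RNA that was converted to 6-FAM-labelled, HpaI-digested reporter fragments for capillary electrophoresis. Values derive from bidirectional fitting against DMSO controls.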"}, "[2]": {"assay": "ATG_TGFb_CIS: Attagene CIS-FACTORIAL HepG2 Assay for human Transforming Growth Factor (TGF) (AID 2282967)", "conditions": "HepG2 Attagene CIS TGFb reporter, mRNA transcription; actives raise or lower the signal", "how_it_was_run": "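Multiplexed cis-reporter HepG2 system, 24 h treatment; mRNA induction read by fluorescence after RT-PCR and CE; DMSO negative control, bidirectional curve fitting.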"}, "[3]": {"assay": "ATG_VDRE_CIS: Attagene CIS-FACTORIAL HepG2 Assay for human Vitamin D Receptor Element (VDRE) (AID 2282968)", "conditions": "HepG2 VDRE cis-reporter transcription, actives raise or lower the signal", "how_it_was_run": "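Compounds were applied for 24 h to HepG2 cells transfected with promoter-regulated reporter units. Total RNA was reverse-transcribed, and reporter amplicons were fluorescently labelled and sized by capillary electrophoresis.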"}, "[4]": {"target": "X-box-binding protein 1 (Homo sapiens) (UniProt P17861)", "sequence (P17861 whole entry, looked up)": "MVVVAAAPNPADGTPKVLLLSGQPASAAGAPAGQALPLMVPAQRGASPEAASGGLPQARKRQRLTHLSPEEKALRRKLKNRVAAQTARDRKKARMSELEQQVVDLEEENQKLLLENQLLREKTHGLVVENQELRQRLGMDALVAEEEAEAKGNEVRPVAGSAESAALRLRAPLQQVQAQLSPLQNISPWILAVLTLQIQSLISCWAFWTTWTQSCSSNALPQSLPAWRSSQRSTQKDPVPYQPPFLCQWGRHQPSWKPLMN", "assay": "ATG_Xbp1_CIS: Attagene CIS-FACTORIAL HepG2 Assay for human X-box Binding Protein 1 (XBP1) (AID 2282972)", "conditions": "HepG2 XBP1 cis-element reporter, Attagene multiplex; actives raise or lower the signal", "how_it_was_run": "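Human hepatoma HepG2, cis-element reporter system, 24 h treatment; mRNA quantified by RT-PCR/CE fluorescence; fit relative to DMSO.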"}, "[5]": {"assay": "ATG_M_19_TRANS: Attagene TRANS-FACTORIAL HepG2 Assay for M19 Transcription Factor (Internal Marker) (AID 2282974; active = hit-call score of the fitted dose curve at least 0.9, where 1 is the maximum)", "conditions": "HepG2 Attagene TRANS-FACTORIAL M19 internal marker reporter", "how_it_was_run": "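After transfection of HepG2 with GAL4-UAS-driven reporter constructs, cells are dosed for 24 h. Total RNA is reverse-transcribed, reporter sequences PCR-amplified and labelled, then HpaI-digested and sized by capillary electrophoresis.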"}, "[6]": {"assay": "ATG_GAL4_TRANS: Attagene TRANS-FACTORIAL HepG2 Assay for GAL4 (Internal Marker) (AID 2282976; active = hit-call score of the fitted dose curve at least 0.9, where 1 is the maximum)", "conditions": "HepG2 Attagene TRANS GAL4 internal marker reporter", "how_it_was_run": "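First, HepG2 cells were transfected with reporter units under GAL4-UAS control. Next, they were treated with chemical for 24 h. Finally, RNA was reverse-transcribed, PCR-amplified, FAM-labelled and resolved by capillary electrophoresis, with induction scored against DMSO.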"}, "[7]": {"assay": "ATG_M_06_TRANS: Attagene TRANS-FACTORIAL HepG2 Assay for M06 Transcription Factor (Internal Marker) (AID 2282983; active = hit-call score of the fitted dose curve at least 0.9, where 1 is the maximum)", "conditions": "HepG2 Attagene TRANS M06 internal marker reporter", "how_it_was_run": "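Background control endpoint: reporter mRNA from transiently transfected HepG2 after 24 h dosing, detected by RT-PCR with capillary electrophoresis fluorescence. Analysed for gain versus DMSO.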"}, "[8]": {"assay": "ATG_M_32_TRANS: Attagene TRANS-FACTORIAL HepG2 Assay for M32 Transcription Factor (Internal Marker) (AID 2282984; active = hit-call score of the fitted dose curve at least 0.9, where 1 is the maximum)", "conditions": "HepG2 Attagene TRANS M32 internal marker reporter", "how_it_was_run": "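Internal-marker readout from a multiplexed transcription reporter panel. HepG2 cells were transfected with GAL4-UAS reporter units, treated 24 hours, and reporter transcript levels determined by fluorescence after RT-PCR and capillary separation.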"}, "[9]": {"target": "Nuclear receptor subfamily 4 group A member 2 (Homo sapiens) (UniProt P43354)", "sequence (P43354 whole entry, looked up)": "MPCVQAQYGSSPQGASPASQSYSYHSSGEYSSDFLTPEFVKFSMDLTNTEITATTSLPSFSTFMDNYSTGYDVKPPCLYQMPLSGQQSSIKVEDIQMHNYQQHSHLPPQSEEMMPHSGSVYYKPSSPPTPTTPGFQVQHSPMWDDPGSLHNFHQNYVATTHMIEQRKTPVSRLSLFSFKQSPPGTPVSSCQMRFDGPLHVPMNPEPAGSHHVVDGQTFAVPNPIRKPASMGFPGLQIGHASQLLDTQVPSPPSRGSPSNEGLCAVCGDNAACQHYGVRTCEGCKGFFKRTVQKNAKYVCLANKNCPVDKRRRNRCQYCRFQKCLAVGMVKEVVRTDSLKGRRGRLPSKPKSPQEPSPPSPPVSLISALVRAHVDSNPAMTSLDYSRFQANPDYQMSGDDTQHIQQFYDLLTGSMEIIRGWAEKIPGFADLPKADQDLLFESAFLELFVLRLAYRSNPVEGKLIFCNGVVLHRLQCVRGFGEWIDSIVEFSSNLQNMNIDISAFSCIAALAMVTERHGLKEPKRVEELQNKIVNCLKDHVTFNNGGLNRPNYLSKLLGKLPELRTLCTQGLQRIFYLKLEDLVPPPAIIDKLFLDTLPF", "assay": "ATG_NURR1_TRANS: Attagene TRANS-FACTORIAL HepG2 Assay for human Nuclear Receptor Related Protein 1 (NURR1) (AID 2282985; active = hit-call score of the fitted dose curve at least 0.9, where 1 is the maximum)", "conditions": "HepG2 Attagene TRANS reporter, mRNA readout", "how_it_was_run": "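Endpoint: reporter mRNA increase relative to DMSO. HepG2 cells transfected with reporter units, treated 24 h; RNA processed by RT-PCR, labelling, HpaI digestion and capillary electrophoresis.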"}, "[10]": {"target": "Transcriptional activator Myb (Homo sapiens) (UniProt P10242)", "sequence (P10242 whole entry, looked up)": "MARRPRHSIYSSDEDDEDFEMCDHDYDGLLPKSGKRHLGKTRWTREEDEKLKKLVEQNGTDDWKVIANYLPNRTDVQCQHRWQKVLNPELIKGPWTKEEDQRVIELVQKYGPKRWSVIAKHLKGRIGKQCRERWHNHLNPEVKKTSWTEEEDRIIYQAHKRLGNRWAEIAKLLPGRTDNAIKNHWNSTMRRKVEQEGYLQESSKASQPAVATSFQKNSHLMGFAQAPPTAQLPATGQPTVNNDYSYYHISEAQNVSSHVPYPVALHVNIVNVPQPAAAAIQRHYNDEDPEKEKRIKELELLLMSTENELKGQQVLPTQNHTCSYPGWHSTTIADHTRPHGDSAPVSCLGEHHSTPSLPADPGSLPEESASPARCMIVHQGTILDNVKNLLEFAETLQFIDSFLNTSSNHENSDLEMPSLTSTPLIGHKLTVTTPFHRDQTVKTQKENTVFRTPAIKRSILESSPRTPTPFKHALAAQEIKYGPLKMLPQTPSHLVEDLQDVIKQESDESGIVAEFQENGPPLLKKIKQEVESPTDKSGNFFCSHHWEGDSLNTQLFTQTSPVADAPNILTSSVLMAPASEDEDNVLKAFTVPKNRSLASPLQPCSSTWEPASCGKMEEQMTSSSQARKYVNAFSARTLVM", "assay": "ATG_Myb_CIS: Attagene CIS-FACTORIAL HepG2 Assay for human Myeloblastosis (Myb) Proto-Oncogene Transcription Factor (AID 2282986)", "conditions": "HepG2 Attagene CIS-FACTORIAL Myb reporter transcription; actives raise or lower the signal", "how_it_was_run": "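Endogenous transcription factor activity at a Myb-responsive cis element is reported in human liver HepG2 cells after 24 h chemical treatment. Reporter mRNA is detected by RT-PCR and capillary electrophoresis fluorescence, with DMSO as baseline.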"}, "[11]": {"target": "Nuclear respiratory factor 1 (Homo sapiens) (UniProt Q16656)", "sequence (Q16656 whole entry, looked up)": "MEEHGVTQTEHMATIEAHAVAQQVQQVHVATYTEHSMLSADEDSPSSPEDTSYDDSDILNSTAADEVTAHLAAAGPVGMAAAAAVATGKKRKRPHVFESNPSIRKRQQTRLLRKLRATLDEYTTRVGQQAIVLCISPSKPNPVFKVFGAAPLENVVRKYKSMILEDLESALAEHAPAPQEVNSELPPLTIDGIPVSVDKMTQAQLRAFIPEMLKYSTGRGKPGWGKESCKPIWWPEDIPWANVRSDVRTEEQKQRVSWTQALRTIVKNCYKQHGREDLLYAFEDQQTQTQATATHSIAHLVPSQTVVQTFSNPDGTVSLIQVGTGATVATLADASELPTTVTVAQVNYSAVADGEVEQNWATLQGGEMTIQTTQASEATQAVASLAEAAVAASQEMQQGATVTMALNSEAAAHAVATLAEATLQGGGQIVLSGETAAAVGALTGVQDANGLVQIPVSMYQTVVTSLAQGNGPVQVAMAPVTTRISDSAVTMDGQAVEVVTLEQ", "assay": "ATG_NRF1_CIS: Attagene CIS-FACTORIAL HepG2 Assay for human Nuclear Respiratory Factor 1 (NRF1) Orphan Gene (AID 2282987)", "conditions": "HepG2 NRF1 cis-element reporter, Attagene multiplex; actives raise or lower the signal", "how_it_was_run": "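Human hepatoma HepG2 cells carrying transfected promoter-regulated reporter units were incubated with test chemicals for 24 h. Reporter transcripts were measured by RT-PCR plus capillary electrophoresis, and endpoints derived by bidirectional fitting with DMSO as baseline.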"}, "[12]": {"target": "Glucocorticoid receptor (Homo sapiens) (UniProt P04150)", "sequence (P04150 whole entry, looked up)": "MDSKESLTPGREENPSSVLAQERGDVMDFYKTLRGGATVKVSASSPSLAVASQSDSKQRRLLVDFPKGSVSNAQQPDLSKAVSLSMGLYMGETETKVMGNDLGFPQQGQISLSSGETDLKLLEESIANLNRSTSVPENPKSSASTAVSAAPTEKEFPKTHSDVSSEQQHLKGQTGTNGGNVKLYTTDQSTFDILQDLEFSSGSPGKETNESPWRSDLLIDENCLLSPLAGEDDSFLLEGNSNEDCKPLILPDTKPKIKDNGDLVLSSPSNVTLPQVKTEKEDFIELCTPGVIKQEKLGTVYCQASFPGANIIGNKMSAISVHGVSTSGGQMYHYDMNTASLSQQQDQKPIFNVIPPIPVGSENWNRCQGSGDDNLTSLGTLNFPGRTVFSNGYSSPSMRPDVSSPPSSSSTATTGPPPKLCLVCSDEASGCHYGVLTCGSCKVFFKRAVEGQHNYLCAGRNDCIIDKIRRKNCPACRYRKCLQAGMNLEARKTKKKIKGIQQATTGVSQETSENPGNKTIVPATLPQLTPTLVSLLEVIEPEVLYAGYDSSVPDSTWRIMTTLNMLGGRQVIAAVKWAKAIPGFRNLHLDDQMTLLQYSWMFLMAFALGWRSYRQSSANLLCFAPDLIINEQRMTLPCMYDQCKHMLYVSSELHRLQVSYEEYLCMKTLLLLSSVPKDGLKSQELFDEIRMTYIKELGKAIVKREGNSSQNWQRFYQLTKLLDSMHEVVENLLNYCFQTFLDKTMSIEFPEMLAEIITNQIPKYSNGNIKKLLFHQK", "assay": "ATG_GR_TRANS: Attagene TRANS-FACTORIAL HepG2 Assay for human Glucocorticoid Receptor (GR) (AID 2282978; active = hit-call score of the fitted dose curve at least 0.9, where 1 is the maximum;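 note: activators score as hits since higher reporter transcript over DMSO is fitted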)", "conditions": "HepG2 Attagene TRANS GR reporter, mRNA transcription", "how_it_was_run": "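Multiplexed TRANS reporter system, HepG2; 24 h exposure; RNA → oligo(dT) RT → reporter-specific PCR → 6-FAM primer extension → HpaI cut → CE fluorescence. Gain-of-signal vs DMSO.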"}, "[13]": {"target": "Hepatocyte nuclear factor 4-alpha (Homo sapiens) (UniProt P41235)", "sequence (P41235 whole entry, looked up, the tested form may be a part)": "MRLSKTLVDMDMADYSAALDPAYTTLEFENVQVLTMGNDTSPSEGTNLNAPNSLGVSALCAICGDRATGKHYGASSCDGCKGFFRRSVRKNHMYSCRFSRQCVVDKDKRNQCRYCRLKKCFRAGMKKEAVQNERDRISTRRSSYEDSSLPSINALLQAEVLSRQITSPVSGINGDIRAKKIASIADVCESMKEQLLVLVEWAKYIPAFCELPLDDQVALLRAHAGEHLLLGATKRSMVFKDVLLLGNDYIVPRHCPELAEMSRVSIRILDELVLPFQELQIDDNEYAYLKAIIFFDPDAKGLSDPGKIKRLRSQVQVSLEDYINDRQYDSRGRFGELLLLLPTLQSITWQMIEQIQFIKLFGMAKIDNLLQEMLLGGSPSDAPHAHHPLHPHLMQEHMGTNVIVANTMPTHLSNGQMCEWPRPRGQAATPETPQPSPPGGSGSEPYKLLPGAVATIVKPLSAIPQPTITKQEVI", "assay": "ATG_HNF4a_TRANS: Attagene TRANS-FACTORIAL HepG2 Assay for human Hepatocyte Nuclear Factor 4 alpha (HNF4a) (AID 2282982; active = hit-call score of the fitted dose curve at least 0.9, where 1 is the maximum)", "conditions": "HepG2 HNF4a transactivation reporter, mRNA readout", "how_it_was_run": "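Endpoint reflects transcriptional activation of a GAL4-UAS reporter by an HNF4a-GAL4 chimera in transfected HepG2 cells, 24 h post-dosing. Fluorescence from RT-PCR products separated by capillary electrophoresis; DMSO baseline.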"}, "[14]": {"target": "Bile acid receptor (Homo sapiens) (UniProt Q96RI1)", "sequence (Q96RI1 whole entry, looked up, the tested form may be a part)": "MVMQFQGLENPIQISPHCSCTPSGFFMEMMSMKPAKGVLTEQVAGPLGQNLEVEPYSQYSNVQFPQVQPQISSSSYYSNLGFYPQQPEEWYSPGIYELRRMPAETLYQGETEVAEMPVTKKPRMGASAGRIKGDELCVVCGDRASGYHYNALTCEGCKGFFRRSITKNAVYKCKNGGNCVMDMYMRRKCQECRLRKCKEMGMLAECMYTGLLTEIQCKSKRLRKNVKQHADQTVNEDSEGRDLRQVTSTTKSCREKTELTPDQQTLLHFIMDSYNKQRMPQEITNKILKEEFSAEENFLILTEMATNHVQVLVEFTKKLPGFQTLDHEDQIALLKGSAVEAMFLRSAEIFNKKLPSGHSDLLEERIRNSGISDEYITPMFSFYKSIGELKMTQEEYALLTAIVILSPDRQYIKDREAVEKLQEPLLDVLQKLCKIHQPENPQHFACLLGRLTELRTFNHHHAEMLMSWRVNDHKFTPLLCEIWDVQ", "assay": "ATG_FXR_TRANS: Attagene TRANS-FACTORIAL HepG2 Assay for Farnesoid X Receptor (FXR) (AID 2282979; active = hit-call score of the fitted dose curve at least 0.9, where 1 is the maximum;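 note: hits raise reporter mRNA above DMSO so AC50 marks FXR activation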)", "conditions": "HepG2 Attagene TRANS FXR-GAL4 reporter transcription", "how_it_was_run": "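Transient transfection of HepG2 with multiplexed GAL4-UAS reporter units; exogenous FXR-GAL4 chimera. Dose 24 h → TriZol RNA → oligo(dT) RT → PCR, 6-FAM primer extension, HpaI cut → CE. Gain vs DMSO.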"}, "[15]": {"target": "Oxysterols receptor LXR-beta (Homo sapiens) (UniProt P55055)", "sequence (P55055 whole entry, looked up, the tested form may be a part)": "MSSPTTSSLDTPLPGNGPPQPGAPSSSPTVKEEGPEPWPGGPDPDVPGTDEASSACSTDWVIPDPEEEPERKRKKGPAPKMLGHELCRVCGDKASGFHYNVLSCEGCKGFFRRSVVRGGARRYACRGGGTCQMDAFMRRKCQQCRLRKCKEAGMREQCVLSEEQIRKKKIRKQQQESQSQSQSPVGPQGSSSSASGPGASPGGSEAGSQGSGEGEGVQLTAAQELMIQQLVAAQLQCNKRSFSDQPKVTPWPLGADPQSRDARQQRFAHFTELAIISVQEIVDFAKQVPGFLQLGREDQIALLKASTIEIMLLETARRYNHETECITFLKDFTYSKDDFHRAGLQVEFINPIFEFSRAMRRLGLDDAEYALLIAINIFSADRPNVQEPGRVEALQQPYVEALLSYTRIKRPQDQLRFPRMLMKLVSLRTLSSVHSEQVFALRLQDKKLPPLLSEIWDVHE", "assay": "ATG_LXRb_TRANS: Attagene TRANS-FACTORIAL HepG2 Assay for human Liver X Receptor beta (LXRb) (AID 2282981; active = hit-call score of the fitted dose curve at least 0.9, where 1 is the maximum)", "conditions": "HepG2 Attagene TRANS GAL4-LXRb reporter, mRNA", "how_it_was_run": "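Multiplexed reporter assay, HepG2, 24 h dosing. Fluorescence of labelled RT-PCR products after capillary electrophoresis gives transcript level; positive fitting direction relative to DMSO.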"}}, "note": "Records with an inconclusive call do not appear. The source made the active and inactive calls. Rule for the calls, unless noted: active = hit-call score of the fitted dose curve at least 0.9, where 1 is the maximum; inactive = score below 0.9."}
{"smiles": "CCOC(=O)[C@H](C)O", "values": [{"measurement": "outcome", "setting": "[1]", "value": "inactive"}, {"measurement": "outcome", "setting": "[2]", "value": "inactive"}, {"measurement": "outcome", "setting": "[3]", "value": "inactive"}, {"measurement": "outcome", "setting": "[4]", "value": "inactive"}, {"measurement": "outcome", "setting": "[5]", "value": "inactive"}, {"measurement": "outcome", "setting": "[6]", "value": "inactive"}, {"measurement": "outcome", "setting": "[7]", "value": "inactive"}, {"measurement": "outcome", "setting": "[8]", "value": "inactive"}, {"measurement": "outcome", "setting": "[9]", "value": "inactive"}, {"measurement": "outcome", "setting": "[10]", "value": "inactive"}, {"measurement": "outcome", "setting": "[11]", "value": "inactive"}]}
{"smiles": "NC(=O)C1CO1", "note": "(configuration not stated)", "values": [{"measurement": "outcome", "setting": "[1]", "value": "inactive"}, {"measurement": "outcome", "setting": "[2]", "value": "inactive"}, {"measurement": "outcome", "setting": "[3]", "value": "inactive"}, {"measurement": "outcome", "setting": "[4]", "value": "inactive"}, {"measurement": "outcome", "setting": "[5]", "value": "inactive"}, {"measurement": "outcome", "setting": "[12]", "value": "inactive"}, {"measurement": "outcome", "setting": "[13]", "value": "inactive"}, {"measurement": "outcome", "setting": "[8]", "value": "inactive"}, {"measurement": "outcome", "setting": "[10]", "value": "inactive"}, {"measurement": "outcome", "setting": "[11]", "value": "inactive"}]}
{"smiles": "CCOc1nc(F)cc2nc(S(=O)(=O)Nc3c(Cl)cccc3C(=O)OC)nn12", "values": [{"measurement": "outcome", "setting": "[1]", "value": "inactive"}, {"measurement": "outcome", "setting": "[2]", "value": "inactive"}, {"measurement": "AC50", "setting": "[3]", "value": "16.6 µM (active)"}, {"measurement": "outcome", "setting": "[4]", "value": "inactive"}, {"measurement": "outcome", "setting": "[6]", "value": "inactive"}, {"measurement": "outcome", "setting": "[12]", "value": "inactive"}, {"measurement": "outcome", "setting": "[14]", "value": "inactive"}, {"measurement": "outcome", "setting": "[15]", "value": "inactive"}, {"measurement": "outcome", "setting": "[7]", "value": "inactive"}, {"measurement": "outcome", "setting": "[10]", "value": "inactive"}, {"measurement": "outcome", "setting": "[11]", "value": "inactive"}]}
{"smiles": "COC(=O)c1sccc1S(N)(=O)=O", "values": [{"measurement": "outcome", "setting": "[1]", "value": "inactive"}, {"measurement": "outcome", "setting": "[2]", "value": "inactive"}, {"measurement": "outcome", "setting": "[3]", "value": "inactive"}, {"measurement": "outcome", "setting": "[4]", "value": "inactive"}, {"measurement": "outcome", "setting": "[5]", "value": "inactive"}, {"measurement": "outcome", "setting": "[14]", "value": "inactive"}, {"measurement": "outcome", "setting": "[7]", "value": "inactive"}, {"measurement": "outcome", "setting": "[8]", "value": "inactive"}, {"measurement": "outcome", "setting": "[9]", "value": "inactive"}, {"measurement": "outcome", "setting": "[10]", "value": "inactive"}, {"measurement": "outcome", "setting": "[11]", "value": "inactive"}]}
{"smiles": "O=C1CCC(=O)N1Cl", "values": [{"measurement": "outcome", "setting": "[1]", "value": "inactive"}, {"measurement": "outcome", "setting": "[2]", "value": "inactive"}, {"measurement": "outcome", "setting": "[3]", "value": "inactive"}, {"measurement": "outcome", "setting": "[4]", "value": "inactive"}, {"measurement": "outcome", "setting": "[5]", "value": "inactive"}, {"measurement": "outcome", "setting": "[6]", "value": "inactive"}, {"measurement": "outcome", "setting": "[12]", "value": "inactive"}, {"measurement": "outcome", "setting": "[15]", "value": "inactive"}, {"measurement": "outcome", "setting": "[13]", "value": "inactive"}, {"measurement": "outcome", "setting": "[7]", "value": "inactive"}, {"measurement": "outcome", "setting": "[8]", "value": "inactive"}, {"measurement": "outcome", "setting": "[9]", "value": "inactive"}, {"measurement": "outcome", "setting": "[10]", "value": "inactive"}, {"measurement": "outcome", "setting": "[11]", "value": "inactive"}]}
